Reference: PubChem BioAssay (NCI)
Compounds without any hit were thinned out: in the full panel of roughly 79,000, 15% have a hit. Values without a mark were called inactive. The source made the active and inactive calls. Rule as the data show it: active = growth inhibition above about 70%; inactive = the rest.

Columns and labels:
[1] = NCI Yeast Anticancer Drug Screen. Data for the rad50 strain (AID 155);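 also: 0% = growth of vehicle-only cultures of the same strain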; conditions: S. cerevisiae rad50 strain growth inhibition; at 50.0 µM; hits give high values
In short: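 Yeast carrying a defined DNA repair defect were exposed to test compounds, and growth was compared with vehicle-treated controls to give percent inhibition.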

[2] = NCI Yeast Anticancer Drug Screen. Data for the mec2-1 strain (AID 157); conditions: S. cerevisiae mec2-1 strain, at 50.0 µM, hits give high values
In short: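 Using mec2-1 yeast: add compound, measure growth, express inhibition versus vehicle-treated cultures.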

[3] = NCI Yeast Anticancer Drug Screen. Data for the sgs1 mgt1 strain (AID 161);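 also: 0% = growth of cultures given vehicle only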; conditions: S. cerevisiae sgs1 mgt1 strain, at 50.0 µM, hits give high values
In short: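 Percent growth inhibition was derived by comparing compound-exposed mutant yeast with vehicle-exposed cultures. The strain carries alterations in DNA damage repair.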

[4] = NCI Yeast Anticancer Drug Screen. Data for the cln2 rad14 strain (AID 165);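 also: 0% = growth equal to vehicle treated cultures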; conditions: S. cerevisiae cln2 rad14 strain, at 50.0 µM, hits give high values
In short: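 Yeast strain cln2 rad14, bearing defects in cell cycle control and DNA repair, serves as the test system; values reflect growth inhibition compared with vehicle.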

[5] = NCI Yeast Anticancer Drug Screen. Data for the bub3 strain (AID 167); conditions: S. cerevisiae bub3 mutant strain, at 50.0 µM, hits give high values
In short: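 Compounds were applied to a genetically altered yeast strain carrying a cell-cycle control defect. Growth inhibition was scored against vehicle-treated controls.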

[6] = NCI Yeast Anticancer Drug Screen. Data for the mlh1 rad18 strain (AID 175); conditions: S. cerevisiae mlh1 rad18 strain growth inhibition; at 50.0 µM; hits give high values
In short: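 Steps: expose repair-defective yeast to compound; measure growth; express inhibition against vehicle-treated controls.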

Row | Compound | growth inhibition [1] | growth inhibition [2] | growth inhibition [3] | growth inhibition [4] | growth inhibition [5] | growth inhibition [6]
1 | O=C1c2cccc3c(Br)ccc(c23)C(=O)N1C1CCCCCCCCCCC1 | 99.2% (active) | 99.5% (active) | 99.5% (active) | 98.5% (active) | 99.2% (active) | 99.5% (active)
2 | CSC1=NC(C)(C)N=C(Oc2cc(Cl)cc(Cl)c2)N1 | -14.9% | -22.3% | -24.9% | -8.7% | -27.5% | -9.8%
3 | C[N+](C)(C)/N=C/c1ccc(O)c(O)c1 | -48.2% | -23.8% | -15.3% | -16% | -14.9% | -13.8%
4 | COc1ccc(F)cc1N | 2% | -17.8% | 5.15% | -7.35% | 11.8% | -18.7%
5 | Cc1cc(C)c(C#N)c(NN)n1 | -5.35% | -2.8% | 11.1% | 12.2% | -0.5% | -1.05%
6 | CC(=O)NC(CCCN)C(=O)NCc1ccccc1 (stereo not drawn) | 3.45% | -19.2% | -20.3% | 17.5% | -3.45% | -22.6%
7 | O=C(NC(c1ccccc1)C(O)c1ccccc1)C(Cl)Cl (stereo not drawn) | -5.45% | -14.8% | -1.95% | -4.65% | -0.75% | 2.65%
8 | [N-]=[N+]=NC1CC(n2cc(Cc3ccccc3)c(N)nc2=O)OC1CO (stereo not drawn) | -0.1% | -10.6% | 11.4% | 2.95% | 2.9% | -7.05%
9 | CC(=O)OCCOCNC(=S)NCc1ccco1 | 11.2% | -7.25% | -40% | 9.3% | 5.85% | -10.3%
10 | Cc1ccc(/C=N/NC2=NCCN2)s1 | -0.4% | 8% | 4.35% | 8.15% | -5.05% | 9.75%
11 | CCCC(=O)OCC1OC(n2cc(F)c(=O)[nH]c2=O)CC1O (stereo not drawn) | 14.2% | -4.2% | 5.65% | 9.7% | 6.65% | -27.4%
12 | CC1C(c2ccccc2O)c2cc3c(cc2OC1N1CCCC1)OCO3 (stereo not drawn) | 45.9% | 38.8% | 58.5% | 59.6% | 47.4% | 58.3%
13 | Cc1cc2c(cc1Cl)SC(NNC(=O)c1ccccc1)=NS2(=O)=O | -44.9% | -31.7% | -43.8% | -42.2% | -31.1% | -38.2%
14 | C[C@]12CCC(=O)C=C1CC[C@@H]1C2CC[C@]2(C)NC(=O)C(C#N)CC12 (stereo partly drawn) | -29.1% | -10.2% | -14.9% | -23.9% | -15.2% | -9.6%
15 | NC(=O)C(O)C(O)CO (stereo not drawn) | -8.8% | -9.35% | -15.2% | 7.2% | -8.8% | -5.25%
16 | c1ccc(-c2cc3nncc(-c4ccccc4)n3n2)cc1 | -14.9% | -9.95% | -7.65% | 13.9% | 13.3% | 3.55%
17 | CC1(O)Oc2c(cc(C(C)(C)C)cc2C(C)(C)C)C1=O (stereo not drawn) | 17.4% | -10.1% | 18.2% | -9% | 23.6% | 42.6%
18 | CCOC(=O)/C(=C/c1cn(C(C)=O)c2ccccc12)P(=O)(OC)OC | -28.9% | -4.1% | -1.15% | 13.8% | 5.75% | -15.8%
19 | CC/C(C)=N/NS(=O)(=O)c1ccc(C)cc1 | 43.9% | 13.2% | 2.3% | 16% | 1.15% | 42.5%

Row | Compound | growth inhibition [1] | growth inhibition [2] | growth inhibition [3] | growth inhibition [4] | growth inhibition [5] | growth inhibition [6]
20 | O=C(Oc1ccc(-c2ccccc2)cc1)c1cccc([N+](=O)[O-])c1 | -10.1% | -4.5% | 7.1% | -11.4% | 27.5% | 0.2%
21 | CCOC(=O)c1ccc(Nc2nc3ccc(C(F)(F)F)cc3nc2C(=O)OCC)cc1 | -24.6% | 3% | -11.9% | -12.9% | -6.2% | -12.2%
22 | Clc1ccc2noc(-c3ccccc3)c2c1 | 22.6% | 3.05% | 4% | 0.85% | 0.7% | 23.6%
23 | Cn1c(CC(O)(C(F)(F)Cl)C(F)(F)Cl)cc(=O)n1-c1ccccc1 | 41.6% | 1.3% | 8.7% | 6.25% | 7% | 7.2%
24 | Cc1cc(Cl)cc(Cl)c1OCC(=O)O | 6.3% | -1.35% | 4.4% | -24.3% | -1.75% | 0.05%
25 | ClCc1nn(-c2ccccc2)c(CCl)c1CCl | 46.6% | 14.3% | 18.4% | -1.45% | 8.25% | -4.55%
26 | Cc1cc(-c2ccc([NH2+][B-](F)(F)F)c(C)c2)ccc1[NH2+][B-](F)(F)F | -9.15% | -3.15% | -11.6% | -58.6% | 3.45% | -11.2%
27 | CCNC1C2(CCCCC2)NC(=O)C12CCCCC2 (stereo not drawn) | -43.4% | -10.9% | -1.1% | 12.1% | -7.05% | 2.65%
28 | CC(=O)Nc1ccc(C(=O)NN2C(=O)C(Cl)C2c2ccccc2)cc1 (stereo not drawn) | -22.1% | -18.4% | -49.4% | -10.2% | -28.8% | -28.6%
29 | C=C(CC/C=C\CO)[Si](C)(C)C | -10.5% | -20.1% | 1.05% | 7.35% | 9.95% | -9.5%
30 | O=N[O-].O=N[O-].[Co].[NH-]CC[N-]CC[N-]CC[NH-] | 10.4% | 7.2% | 1.9% | 3.65% | 19.6% | 11%
31 | CCCCCCCCCCCC(=O)N(C)CCS(=O)(=O)O | 6.2% | -28.8% | 4.55% | 13.1% | -20.6% | 8.45%
32 | CC(=O)c1c(O)ccc2c1CC(CC=O)O2 (stereo not drawn) | 18.6% | -1.05% | -20.9% | 0.75% | 9.05% | -21.4%
33 | COc1cc(C2C3=C(COC3=O)Oc3cc4c(cc32)OCO4)cc(OC)c1OC(C)=O (stereo not drawn) | -15.5% | -22.9% | 1.55% | 16.1% | -8.3% | -2.5%
34 | CCOc1ccc2c(c1)nc1ccccc1[n+]2C | 21.6% | 15.4% | 22% | 25.5% | 52.4% | 39.9%
35 | O=C(N=C1SCCS1)Nc1cccc(Cl)c1 | 87% (active) | 5.7% | 44% | 11.3% | 11.4% | 37.2%
36 | CCOC(=O)/C(=N/Nc1ccc(C)cc1)N1C(=S)C=C(C)NN(C)C1=S | -34.3% | 4% | -31.1% | -13.3% | -19.7% | -30.9%
37 | Cc1c([N+](=O)[O-])ccc2c1C(=O)c1ccccc1C2=O | -41.6% | -0.35% | -39.9% | 2.7% | -5.7% | 39.5%
38 | CC(O)C(NC(=O)c1cnc(OCc2ccccc2)nc1N)C(=O)O (stereo not drawn) | 3.65% | -15.7% | -11% | 0.85% | -9.8% | -3.35%
